Results on 4 compounds are retold here after PubChem BioAssay (EPA / NIEHS).

Active and inactive are the calls of the source. The calls were made as follows: active = hit-call score of the fitted dose curve at least 0.9, where 1 is the maximum; inactive = score below 0.9.

What all share (conditions): mRNA level, 48 h; actives raise or lower the signal
Read-out in assay [1]: Heat shock 70 kDa protein 1 (HSPA1A), gene 3303
Nature of the assay: LTEA_HepaRG_HSPA1A: Life Technologies and Expression Analysis (LTEA) Assay for Heat shock 70 kDa protein 1 (HSPA1A) using HepaRG (AID 2283502). In outline:
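HSPA1A expression measured by qRT-PCR with ACTB/GAPDH/POLR2A normalization; curves fitted in both directions relative to DMSO vehicle. Exposure: 48 h in HepaRG cells, duplicate 8-point half-log series from 100 uM, 0.5% DMSO, serum-free induction medium.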

Read-out in assay [2]: Hypoxia-inducible factor 1-alpha (Homo sapiens) (UniProt Q16665)
Nature of the assay: LTEA_HepaRG_HIF1A: Life Technologies and Expression Analysis (LTEA) Assay for Hypoxia-inducible factor 1 (HIF1A) Trancription factor using HepaRG (AID 2283503). Summed up:
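HIF1A transcript level read by qRT-PCR (ACTB, GAPDH, POLR2A normalization) after 48 h chemical exposure of HepaRG cultures. Eight half-log concentrations, top 100 uM, 0.5% DMSO vehicle, duplicates; bidirectional curve fit against DMSO baseline.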

Read-out in assay [3]: 3-Hydroxy-3-Methylglutaryl-CoA Synthase 2 (HMGCS2), HMGCS2 (gene 3158)
In words: LTEA_HepaRG_HMGCS2: Life Technologies and Expression Analysis (LTEA) Assay for 3-Hydroxy-3-Methylglutaryl-CoA Synthase 2 (HMGCS2) using HepaRG (AID 2283504). In outline: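 Expression of HMGCS2 in human HepaRG liver cells is measured by qRT-PCR 48 h after dosing (highest 100 uM, half-log series, 0.5% DMSO). Values come from bidirectional concentration-response fitting with DMSO as baseline.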

Read-out in another assay: HGF (gene 3082)
Nature of the assay: LTEA_HepaRG_HGF: Life Technologies and Expression Analysis (LTEA) Assay for Hepatocyte Growth Facto (HGF) using HepaRG (AID 2283505). Summed up:
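Gain or loss of HGF mRNA in human HepaRG liver cells after 48 h chemical exposure; eight concentrations up to 100 uM with 0.5% DMSO vehicle, quantified by TaqMan qRT-PCR.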

Read-out in assay [4]: Insulin Like Growth Factor 1 (IGF1), IGF1 (gene 3479)
In words: LTEA_HepaRG_IGF1: Life Technologies and Expression Analysis (LTEA) Assay for Insulin Like Growth Factor 1 (IGF1) using HepaRG (AID 2283506). In outline:
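Expression measured by TaqMan qRT-PCR on a Fluidigm array, with three housekeeping genes for normalisation, after 48 h treatment of HepaRG cells. Top concentration 100 uM with half-log steps, 0.5% DMSO vehicle, bidirectional fit.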

Read-out in assay [5]: Insulin-like growth factor-binding protein 1 (IGFBP1), IGFBP1 (gene 3484)
In words: LTEA_HepaRG_IGFBP1: Life Technologies and Expression Analysis (LTEA) Assay for Insulin-like growth factor-binding protein 1 (IGFBP1) using HepaRG (AID 2283508). Summed up:
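mRNA induction or loss was quantified by qRT-PCR after 48 h chemical exposure of human HepaRG cells, with 0.5% DMSO as vehicle and baseline. Concentration-response over eight points up to 100 uM.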

Read-out in assay [6]: Interleukin 6 (IL6), IL6 (gene 3569)
Nature of the assay: LTEA_HepaRG_IL6: Life Technologies and Expression Analysis (LTEA) Assay for Interleukin 6 (IL6) using HepaRG (AID 2283509). Summed up:
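Changes in IL6 mRNA, up or down relative to 0.5% DMSO controls, were derived from concentration-response curves in human HepaRG cells treated for 48 h at up to 100 uM, with ACTB, GAPDH and POLR2A as normalizers.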

Read-out in assay [7]: Interleukin 6 Receptor (IL6R), IL6R (gene 3570)
In words: LTEA_HepaRG_IL6R: Life Technologies and Expression Analysis (LTEA) Assay for Interleukin 6 Receptor (IL6R) using HepaRG (AID 2283510).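 As to AC50: differentiated human HepaRG liver cells in serum-free induction medium; TaqMan qRT-PCR signal normalized to ACTB GAPDH and POLR2A housekeeping genes.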 In outline: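 IL6R transcript level by qRT-PCR after 48 h chemical exposure (8-point, half-log, max 100 uM, 0.5% DMSO vehicle) of HepaRG cells in serum-free induction medium. Normalized to three housekeeping genes; curves fitted in both directions relative to DMSO.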

Read-out in assay [8]: Potassium channel subfamily K member 1 (KCNK1), KCNK1 (gene 3775)
Nature of the assay: LTEA_HepaRG_KCNK1: Life Technologies and Expression Analysis (LTEA) Assay for Potassium channel subfamily K member 1 (KCNK1) using HepaRG (AID 2283511). Summed up:
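Human HepaRG cultures receive test chemicals for 48 h in 0.5% DMSO, top concentration 100 uM with half-log dilutions. Induction or suppression of KCNK1 mRNA relative to DMSO is derived by bidirectional fitting of qRT-PCR data.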

Read-out in assay [9]: Keratin 19 (KRT19), KRT19 (gene 3880)
In words: LTEA_HepaRG_KRT19: Life Technologies and Expression Analysis (LTEA) Assay for Keratin 19 (KRT19) using HepaRG (AID 2283512). In outline: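 Gene-expression endpoint in the human liver line HepaRG after 48 h exposure to up to 100 uM test chemical with 0.5% DMSO vehicle; KRT19 mRNA by qRT-PCR, analyzed bidirectionally versus DMSO.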

Read-out in assay [10]: JUN Transcription Factor, JUN (gene 3725)
Nature of the assay: LTEA_HepaRG_JUN: Life Technologies and Expression Analysis (LTEA) Assay for JUN Transcription Factor using HepaRG (AID 2283513). Summed up: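 mRNA measured by TaqMan qRT-PCR after 48 h chemical exposure of HepaRG cultures; normalization to three housekeeping genes. Duplicate eight-point half-log curves from 100 uM in 0.5% DMSO; gain or loss fitted against DMSO baseline.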

Read-out in assay [11]: Lipase C (LIPC), LIPC (gene 3990)
Nature of the assay: LTEA_HepaRG_LIPC: Life Technologies and Expression Analysis (LTEA) Assay for Lipase C (LIPC) using HepaRG (AID 2283514). Summed up:
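In this multiplexed gene-expression screen, human HepaRG cultures received test chemicals for 48 h across eight concentrations with 100 uM highest, in duplicate. Values reflect LIPC mRNA induction or suppression versus DMSO vehicle, from normalized qRT-PCR.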

Read-out in assay [12]: Lipoprotein lipase (LPL), LPL (gene 4023)
Nature of the assay: LTEA_HepaRG_LPL: Life Technologies and Expression Analysis (LTEA) Assay for Lipoprotein lipase (LPL) using HepaRG (AID 2283515). Summed up:
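Concentration-response testing used half-log steps from 100 uM in 0.5% DMSO on human HepaRG cells, 48 h, duplicate wells. Phenobarbital 1 mM served as induction control; LPL mRNA was normalized to ACTB, GAPDH, POLR2A.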

Read-out in assay [13]: MicroRNA 122 (MIR122), gene 406906
Nature of the assay: LTEA_HepaRG_MIR122: Life Technologies and Expression Analysis (LTEA) Assay for MicroRNA 122 (MIR122) using HepaRG (AID 2283516). Also: the transcript read is the microRNA miR-122. In outline:
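Expression measured by microfluidic qRT-PCR with three housekeeping genes for normalisation, after 48 h treatment of HepaRG cultures. Eight concentrations (top 100 uM, half-log steps, 0.5% DMSO vehicle) in duplicate; gain or loss fitted relative to vehicle.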

Read-out in assay [14]: matrix metalloproteinase-10 (MMP10), MMP10 (gene 4319)
Nature of the assay: LTEA_HepaRG_MMP10: Life Technologies and Expression Analysis (LTEA) Assay for matrix metalloproteinase-10 (MMP10) using HepaRG (AID 2283517). Summed up:
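In differentiated HepaRG cultures kept in 0.5% DMSO, test chemicals act for 48 h over an eight-point range with a top dose of 100 uM. Expression is then quantified by TaqMan RT-PCR against ACTB, GAPDH and POLR2A.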

Read-out in a further assay: MYC, MYC (gene 4609)
Nature of the assay: LTEA_HepaRG_MYC: Life Technologies and Expression Analysis (LTEA) Assay for MYC using HepaRG (AID 2283518). Summed up: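 Cells are thawed, plated and cultured 48 h, then treated for 48 h with test chemicals (eight half-log concentrations from 100 uM, 0.5% DMSO vehicle). RNA is isolated and MYC expression quantified by qRT-PCR against three housekeeping genes.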

Read-out in assay [15]: matrix metalloproteinase-3 (MMP3), MMP3 (gene 4314)
In words: LTEA_HepaRG_MMP3: Life Technologies and Expression Analysis (LTEA) Assay for matrix metalloproteinase-3 (MMP3) using HepaRG (AID 2283519). Summed up:
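Human liver HepaRG cultures received chemicals (top concentration 100 uM, 0.5% DMSO) for 48 h in duplicate. MMP3 mRNA induction or loss was then assessed via TaqMan qRT-PCR with housekeeping-gene normalisation.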

Read-out in assay [16]: Paternally Expressed 10 (PEG10), PEG10 (gene 23089)
Nature of the assay: LTEA_HepaRG_PEG10: Life Technologies and Expression Analysis (LTEA) Assay for Paternally Expressed 10 (PEG10) using HepaRG (AID 2283520).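 As to AC50: differentiated HepaRG human liver cells in serum-free induction medium with 0.5% DMSO; PEG10 transcript by qRT-PCR normalised to ACTB GAPDH and POLR2A.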 Summed up: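 PEG10 transcript measured by Fluidigm qRT-PCR, normalized to three housekeeping genes, in HepaRG cells treated 48 h (highest 100 uM, half-log steps, 0.5% DMSO vehicle). Cells plated 48 h before switching to serum-free induction medium.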

Read-out in assay [17]: Protein phosphatase 2A (PPP2R4), PTPA (gene 5524)
In words: LTEA_HepaRG_PPP2R4: Life Technologies and Expression Analysis (LTEA) Assay for Protein phosphatase 2A (PPP2R4) using HepaRG (AID 2283522). Summed up:
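Expression was quantified by Fluidigm qRT-PCR normalised to three housekeeping genes after 48 h treatment. Human HepaRG cells received an 8-point series from 100 µM downward by half-logs, in duplicate with 0.5% DMSO vehicle and 1 mM phenobarbital as induction control.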

Read-out in assay [18]: Phosphatase and tensin (PTEN), PTEN (gene 5728)
In words: LTEA_HepaRG_PTEN: Life Technologies and Expression Analysis (LTEA) Assay for Phosphatase and tensin (PTEN) using HepaRG (AID 2283523). In outline: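 Expression of PTEN is quantified in the human liver line HepaRG following two days of dosing (top concentration 100 uM, half-log dilutions, 0.5% DMSO). Values derive from bidirectional curve fitting relative to DMSO controls.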

Hypoxia-inducible factor 1-alpha (Homo sapiens), sequence (Q16665 whole entry, looked up): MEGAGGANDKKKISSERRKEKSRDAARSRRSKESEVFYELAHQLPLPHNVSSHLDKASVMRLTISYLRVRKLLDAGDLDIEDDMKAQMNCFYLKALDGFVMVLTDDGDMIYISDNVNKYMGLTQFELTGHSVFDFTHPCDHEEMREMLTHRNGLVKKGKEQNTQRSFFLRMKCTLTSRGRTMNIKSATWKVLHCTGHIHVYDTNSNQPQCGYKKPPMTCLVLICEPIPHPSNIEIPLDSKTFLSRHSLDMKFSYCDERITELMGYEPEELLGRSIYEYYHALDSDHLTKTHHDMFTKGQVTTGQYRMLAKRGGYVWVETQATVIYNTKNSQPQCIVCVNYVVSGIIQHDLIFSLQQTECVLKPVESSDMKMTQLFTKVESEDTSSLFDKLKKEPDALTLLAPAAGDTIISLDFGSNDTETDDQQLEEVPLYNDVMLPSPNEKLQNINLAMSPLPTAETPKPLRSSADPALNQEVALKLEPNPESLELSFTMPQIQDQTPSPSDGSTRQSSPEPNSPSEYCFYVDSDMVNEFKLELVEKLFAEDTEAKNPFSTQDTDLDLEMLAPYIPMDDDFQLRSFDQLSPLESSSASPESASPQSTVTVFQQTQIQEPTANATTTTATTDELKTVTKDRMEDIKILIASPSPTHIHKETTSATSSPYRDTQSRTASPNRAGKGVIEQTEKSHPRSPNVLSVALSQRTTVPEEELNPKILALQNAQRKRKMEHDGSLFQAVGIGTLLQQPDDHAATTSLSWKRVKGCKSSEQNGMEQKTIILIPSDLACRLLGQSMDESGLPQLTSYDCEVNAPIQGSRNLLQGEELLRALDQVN

Regarding `O=C(O)C(F)(F)C(F)(F)C(F)(F)C(F)(F)C(F)(F)C(F)(F)F`, the result (in assay [1]; in assay [2]; in the assay with HGF (gene 3082); in assay [4]; in assay [5]; in assay [6]) was inactive. Further, the call in [7], in assay [8], in [9], in assay [10], in assay [11] and in assay [12] was inactive. In addition, the outcome is “inactive” in [13]; “inactive” in assay [14]; “inactive” with MYC, MYC (gene 4609); “inactive” in assay [15]; “inactive” in assay [16]; “inactive” in assay [17]. The call in assay [18] was inactive. For the same compound, the half-maximal activity concentration (AC50) in assay [3] is 22 µM (active).

Turning to `O=C(O)C(F)(F)C(F)(F)C(F)(F)C(F)(F)C(F)(F)C(F)(F)C(F)(F)C(F)(F)C(F)(F)C(F)(F)F`, the call (in [1]; in assay [2]; in assay [3]; in the assay with HGF (gene 3082); in assay [4]; in assay [5]) was inactive. Further, the compound was called inactive in assay [6], in assay [8], in [9], in assay [10], in assay [11] and in [14]. The outcome with MYC, MYC (gene 4609) was “inactive”; in assay [15], “inactive”; in assay [16] it was “inactive”; in assay [17] it was “inactive”; in [18], “inactive”. Moreover, the AC50 in assay [7] and in [12] was 47.8 µM (active) in each case.

`CCN1CCC2(CC1)COc1cc3c(cc12)N(C(=O)c1ccc(-c2ccc(-c4nnc(C)o4)cc2C)cc1)CC3`: the AC50 was 16.6 µM (active) in [1]; 27.7 µM (active) in assay [2]; 22.8 µM (active) in [3]; 14.5 µM (active) in [4]; 13.4 µM (active) in assay [5]; 16 µM (active) in [6]. In addition, the AC50 was 31.8 µM (active) in assay [7]; 29.3 µM (active) in [8]; 18.2 µM (active) in assay [10]; 32.7 µM (active) in [12]; 76.1 µM (active) in assay [14]; 46.8 µM (active) in assay [15]. Moreover, the AC50 in assay [16] is 15.6 µM (active); in [17], 21.8 µM (active); in assay [18] it was 22.7 µM (active). Further, the outcome is “inactive” in the assay with HGF (gene 3082); “inactive” in [9]; “inactive” in assay [11]; “inactive” in assay [13]; “inactive” with MYC, MYC (gene 4609).

Turning to `CC(C)(c1ccccc1)c1ccc(O)c(C(C)(C)c2ccccc2)c1`, the AC50 is 50 µM (active) in assay [1]; 90.2 µM (active) in assay [2]; 71.5 µM (active) in assay [3]; 50 µM (active) in assay [4]; 61.7 µM (active) in [11]; 78 µM (active) in assay [13]. In addition, in the assay with MYC, MYC (gene 4609), the AC50 is 50 µM (active). Also, the call (with HGF (gene 3082); in assay [5]; in assay [6]; in assay [7]; in assay [8]; in assay [9]) was inactive. For the same compound, the outcome in assay [10], in assay [12], in [14], in [15], in assay [16] and in assay [17] was inactive. For the same compound, the call in assay [18] was inactive.

In general, AC50 refers to the midpoint of the concentration-response curve, whichever way the signal moves.
